# NPC1 prom act: qHTS Assay for NPC1 Promoter Activators | 320,000 compounds, 2.4% hits | Huh7 NPC1 promoter luciferase reporter, 24 h | AID 485313, 2010 | Potency, µM (top dose mostly 9.22 µM), for inactives: at the highest dose activation, hits mostly activators; further: % of control where 0% means no effect; nearly all actives have a fitted effect of over 60% in size
#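 Stably transfected Huh7 (NPC1 promoter→luciferase), 1500 cells/well in Opti-MEM + 10% FBS, 2 h settle, then compound 24 h at 37 °C. Luminescence after 10 min with Amplite reagent.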
# SMN2 splice enh: qHTS Assay for Enhancers of SMN2 Splice Variant Expression; HEK293 SMN2-luciferase splicing reporter, luminescence, 30-36 h; Potency, µM (highest dose often 46.1 µM), inactives show top-dose activity change, positive = activation, usual class: activators; 210,000 compounds, 2.8% hits; further: % of control where 0% means no effect; nearly all actives have a fitted effect of over 55% in size
#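 qHTS luciferase splicing reporter: luminescence rises when SMN2 exon 7 is included in transfected HEK293 cells. Compound exposure lasted 30-36 h at 37C, with 4.5 mM final sodium butyrate as control, followed by a ONE-Glo read.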
# FLuc counter: qHTS profiling assay for firefly luciferase inhibitor/activator using purifed enzyme and Km concentrations of substrates (counterscreen for miR-21 project). purified FLuc, Km substrates, luminescence inhibition. Potency, µM (titrated, usually from 57.5 µM), without a hit: at the top dose activity change, negative = inhibition, most hits filed as inhibitors. 360,000 compounds, 6.9% hits;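 further: plate controls were vehicle for no effect and reference inhibitor for full effect; nearly all actives have a fitted effect of over 55% in size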
# Target sequence (P08659 whole entry, looked up): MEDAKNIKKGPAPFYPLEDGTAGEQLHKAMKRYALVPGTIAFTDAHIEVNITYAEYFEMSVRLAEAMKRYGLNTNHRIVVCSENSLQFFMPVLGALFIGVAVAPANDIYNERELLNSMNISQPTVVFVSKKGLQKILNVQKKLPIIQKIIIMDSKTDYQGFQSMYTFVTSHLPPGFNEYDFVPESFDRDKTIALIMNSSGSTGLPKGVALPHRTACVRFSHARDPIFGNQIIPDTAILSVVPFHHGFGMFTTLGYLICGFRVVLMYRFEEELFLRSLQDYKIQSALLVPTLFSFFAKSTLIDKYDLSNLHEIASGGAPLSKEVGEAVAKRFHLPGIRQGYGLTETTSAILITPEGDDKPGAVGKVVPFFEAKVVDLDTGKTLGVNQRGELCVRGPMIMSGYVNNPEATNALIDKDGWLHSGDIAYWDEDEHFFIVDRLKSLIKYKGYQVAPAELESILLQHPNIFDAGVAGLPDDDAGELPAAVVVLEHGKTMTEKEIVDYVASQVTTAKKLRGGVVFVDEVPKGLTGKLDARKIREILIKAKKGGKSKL
#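 Purified P. pyralis luciferase, 10 nM final, with Km-level 10 uM D-luciferin and 10 uM ATP in 50 mM Tris acetate pH 7.5, 10 mM Mg acetate, 0.01% Tween-20, 0.05% BSA; 6-point qHTS titration about 60 µM downward; luminescence read.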
# ELG1 genotox: qHTS screen for small molecules that induce genotoxicity in human embryonic kidney (HEK293T) cells expressing luciferase-tagged ELG1; HEK293T ELG1-luciferase reporter, luminescence, 16 h; Potency, µM (titrated, usually from 46 µM), without a hit: at the highest dose activity change, positive = activation, actives largely listed as activators; 330,000 compounds, 1.3% hits; AID 504466, 2011; further: % of control where 0% means no effect; nearly all actives have a fitted effect of over 60% in size
#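 16 hr compound incubation (37 °C, 5% CO2) of HEK293T cells carrying luciferase-tagged ELG1; luciferase then measured by ONE-Glo luminescence after 30 min at RT.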
# ELG1 repair inh: qHTS screen for small molecules that inhibit ELG1-dependent DNA repair in human embryonic kidney (HEK293T) cells expressing luciferase-tagged ELG1 | 330,000 compounds, 2.3% hits | AID 504467, 2011 | Potency, µM (highest dose often 46.1 µM), without a hit: at the highest dose activity change, negative = inhibition, usual class: inhibitors | HEK293T ELG1-luciferase reporter, luminescence, 16 h; DNA damage induced by 5-fluorouridine; further: on the % scale 0 is the no-effect control and ±100 the full control effect; nearly all actives have a fitted effect of over 55% in size
#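 Cells (2,000 per well) received 5-fluorouridine plus test compound or DMSO and were incubated 16 hr at 37 °C, 5% CO2. Luciferase activity was read by luminescence 30 min after ONE-Glo addition; signal suppression marked inhibition of damage-induced ELG1 function.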
# Rab9 prom act: qHTS Assay for Rab9 Promoter Activators; AID 485297, 2010; 320,000 compounds, 2.8% hits; Huh7 Rab9 promoter-luciferase reporter, luminescence, 24 h; Potency, µM (top dose mostly 9.22 µM), for the others: at the highest dose activation, negative = inhibition, hits mostly activators; further: % of control where 0% means no effect; nearly all actives have a fitted effect of over 60% in size
#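 Using Huh7 cells stably transfected with Rab9 promoter–luciferase, compounds were incubated 24 h at 37 °C, 5% CO2; luciferase luminescence was read 10 min after reagent addition.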
# Starred values were filed as active, the others as inactive; ? = inconclusive; nt = no result shown; [ ] = remark or other dose. This is a sample that favours compounds with a hit; in the whole collection about 9.2% have one here. The call rests on the fitted dose curve; in most records, active means well fitted curve in the direction sought with a large enough effect; inconclusive means small, poorly fitted or top-dose-only effect, or another doubt; inactive means no such curve, though single readings can be large; an effect the other way counts as inactive or inconclusive. Potency means the concentration at half of the fitted maximal effect.
SMILES,NPC1 prom act,SMN2 splice enh,FLuc counter,ELG1 genotox,ELG1 repair inh,Rab9 prom act
COc1cc(C)c(S(=O)(=O)Nc2ccccc2F)cc1C,-1%,2.2µM*,3%,-6%,-1%,-2%
COc1ccc(N2CCN(C(CNS(=O)(=O)c3ccc(OC)c(C)c3)c3ccco3)CC2)cc1 (stereo unspecified),nt,nt,-7%,nt,nt,nt
CC(C)c1nn2c(=O)cc(COC(=O)c3ccccc3NC(=O)c3cccc(Cl)c3)nc2s1,nt,nt,-1%,nt,nt,nt
Cc1cccc(NC(=O)c2cc(-c3cc(C)cc(C)c3O)n[nH]2)c1,13%,nt,?,-12%,-24%,15%
CCOC(=O)c1cc(-c2ccccc2)sc1NC(=O)C(C)N1C(=O)NC(C)(c2ccc(Cl)cc2)C1=O (stereo unspecified),-1%,10%,4%,-6%,26µM*,3%
COc1ccc(-c2cc3ccc(OCC(N)=O)cc3oc2=O)cc1OC,28%,nt,?,13%,?,23%
C/C(=N\O)c1ccc2[nH]ccc2c1,-4%,22%,?,15%,?,?
CS(=O)(=O)c1ccc(-c2cccc(NC(=O)COc3ccc(Cl)cc3)c2)nn1,0%,nt,-18%,10%,?,-4%
COc1ccc2ccccc2c1C(=O)/C=C\c1ccoc1,-6%,-8%,27µM*,0%,-2%,3%
CCCCC(CC)COC(=O)c1ccccc1C(=O)O (stereo unspecified),nt,-3%,nt,nt,nt,nt
Cc1ccc(C(=O)Nc2cc3c(oc2=O)CCCC3=O)cc1,?,27%,21µM*,?,?,?
Cc1nn(C(=O)c2ccccc2)c(C)c1S(=O)(=O)N1CCCCCC1,nt,nt,-12%,nt,nt,nt
CC(=O)c1c(C)[nH]c(C(=O)OCC(=O)Nc2cc(C)on2)c1C,2%,-39%,1%,6%,-28%,-2%
COCc1c(C(=O)Nc2cccc(S(=O)(=O)N3CCCCC3)c2)oc2ccccc12,nt,nt,nt,-3%,?,nt
O=c1c2ccccc2ncn1-c1ccc([N+](=O)[O-])cc1[N+](=O)[O-],-2%,nt,3%,-10%,15µM*,-6%
CC1CCN(c2nc3ccc(C(=O)O)cc3s2)CC1,-48%,-53%,0.21µM*,-23%,?,-49%
Cc1ccc(-c2cc(-c3ccco3)c3c(N)c(C(=O)NN)oc3n2)cc1,2%,nt,-3%,-4%,13µM*,-5%
CCOc1ccc(NS(=O)(=O)c2ccc(C(=O)NNC(=O)c3ccccc3O)cc2)cc1,-7%,nt,-1%,-1%,-17%,-8%
Cc1c(NC(=O)c2cc(-c3ccccc3)nc3ccccc23)c(=O)n(-c2ccccc2)n1C,nt,nt,nt,-4%,5.8µM*,nt
O=C(CCl)N1CCN(S(=O)(=O)Cc2ccccc2)CC1,-15%,nt,0%,-3%,9.2µM*,-38%
N/C(=N\OC(=O)c1ccccc1Cl)c1ccccn1,0.35µM*,?,0.15µM*,0.52µM*,?,0.63µM*
CCOC(=O)c1ccc(N/C=C/C(=O)c2ccco2)cc1,1.6µM*,14µM*,1.3µM*,0.73µM*,?,1.3µM*
CN(C)c1ccc(-c2nnc(-c3ccc(S(=O)(=O)C(F)F)cc3)o2)cc1,?,5%,-1%,-5%,-13%,27%
COc1cccc(Nc2ccc(N3CCCCC3)cc2)c1OC,3.5µM*,nt,?,?,?,2.8µM*
CC(C)C1/C(=N/O)CC(c2ccccc2)NC1c1ccccc1 (stereo unspecified),-1%,nt,-3%,-14%,16µM*,1%
SMILES,NPC1 prom act,SMN2 splice enh,FLuc counter,ELG1 genotox,ELG1 repair inh,Rab9 prom act
COc1ccc(NS(=O)(=O)c2ccc3nc(COc4cccc5ccccc45)[nH]c3c2)cc1,-1%,-15%[1.84 µM],0%,-10%,23µM*,-1%
CC(=O)c1cccc(NC(=O)C(C)OC(=O)c2cc(=O)[nH]c3ccccc23)c1 (stereo unspecified),-2%,nt,-1%,1%,-1%,-7%
Cc1nc(-n2nc(C)c(CCC(C)C)c2C)sc1C(=O)Nc1cccc(Cl)c1C,nt,nt,-9%,nt,nt,nt
Cc1nnc(SCC(=O)N2CCN(c3ccccc3F)CC2)n1C1CC1,2%,nt,3%,1%,15%,1%
CC(=O)Nc1cc(C(=O)c2ccccc2)ccc1N1CCOCC1,1%,-10%,2%,-2%,13%,1%
Clc1ccc(OCc2nc(-c3ccncc3)no2)c(Br)c1,1.3µM*,3.2µM*,2.1µM*,?,?,0.71µM*
Cc1cccc(OCC(=O)OCC(=O)NCC2CCCO2)c1C (stereo unspecified),0%,nt,nt,3%,7%,3%
Cc1cc2cc(C)c(NCCNC(=O)c3cccs3)nc2cc1C,0%,-23%,1%,-1%,?,-8%
NNc1ccc(Cl)c(C(=O)O)c1,1.3µM*,nt,12µM*,?,?,1.3µM*
CC(C)OC(=O)/C(=C/c1ccc2c(c1)c1ccccc1n2C)NC(=O)c1ccccc1,13%,1%,-7%,-1%,21µM*,2%
Fc1ccccc1NC(=S)N1CCC(c2ccccc2)C1 (stereo unspecified),?,79%,?,?,?,?
N#Cc1cccc(NC(=O)N2CC3(CCN(C(=O)c4cc(C(F)(F)F)cc(C(F)(F)F)c4)CC3)C2)c1,nt,-12%,nt,nt,nt,nt
O=C(Nc1ccc(Cl)cc1)C1C2CCCCC21 (stereo unspecified),4µM*,nt,4.8µM*,?,?,4µM*
CCOc1ncccc1C(=O)Nc1nc(SC)ns1,10%,?,?,?,?,?
c1ccc(-c2nc(-c3ccccn3)no2)cc1,0.11µM*,0.5µM*,0.54µM*,?,?,?
Cc1noc(C)c1COc1ccccc1C(=O)N1CCN(c2cccc(Cl)c2)CC1,-21%,nt,-5%,0%,9.2µM*,-11%
Cc1cc(C(=O)O)ccc1-c1ccc(/C=C2\NC(=O)N(Cc3ccc(F)cc3)C2=O)o1,-3%,nt,-8%,-4%,-13%,-2%
